± gives the standard deviation of the averaged measurements. Over roughly 33,000 sequences, “E-score (rank enrichment, -0.5 to 0.5)” has its median near -0.0043; the highest 2% begin near 0.24. Only a selection was taken, and the highest values are over-represented in it overall.
The sequences below were run on 2Sp-muMax20 (muMax20 with two 2,6-bis(methyl)pyridine Cys staples) (assay: PBM 8-mer E-score (E-score (rank enrichment, -0.5 to 0.5)); higher = stronger preferential binding).
Procedure: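 Protein binding microarray (universal PBM chip covering all 10-mers in fixed probe flanks) with chemically synthesized human Max(13-93) bHLH-LZ analogs (not full-length Max) bearing noncanonical residues (hArg, Tha, Aib, Nle at 65) and aromatic Cys staples. Read-out per 8-mer (and its reverse complement): E-score (rank-based enrichment, -0.5 to 0.5) and Z-score of median probe intensity.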

Sequence | PBM 8-mer E-score
AGTTGGTC | -0.13 ± 0.083
AACCCGCC | 0.128 ± 0.019
GGCCCCAC | 0.0799 ± 0.062
CTATAGTC | 0.0602 ± 0.045
GTATGACA | 0.158 ± 0.0027
CCATCATA | 0.153 ± 0.082
ATATATAC | 0.252 ± 0.015
CGCATACA | 0.0225 ± 0.14
GGGTAAAA | 0.146 ± 0.043
GCGATGGA | -0.138 ± 0.0024
ACAAAGCT | 0.00391 ± 0.011
CCAATTGC | 0.108 ± 0.012
CTAATTAC | 0.108 ± 0.024
AAGCGCTC | 0.0083 ± 0.034
ATACAAAT | 0.216 ± 0.0091
CCAAGGGG | -0.104 ± 0.046
ATATTCAT | 0.299 ± 0.027
ATAATCTG | 0.123 ± 0.1
ATATAAAT | 0.251 ± 0.037
CATGTACG | 0.2899 ± 0.0015
CGCCAGCA | -0.199 ± 0.1
CCCCCGAA | -0.24 ± 0.13
AAACGCGT | -0.0801 ± 0.023

Sequence | PBM 8-mer E-score
GAGGTACA | -0.0106 ± 0.013
GATATATC | 0.102 ± 0.037
GCTGCTGA | -0.206 ± 0.048
CATCACAC | 0.118 ± 0.035
AGAGCACG | 0.134 ± 0.077
TCAGGGGA | 0.143 ± 0.019
CCAAGAGC | -0.0397 ± 0.036
ACGAGCCT | -0.00942 ± 0.0098
AAGGCCTA | 0.00342 ± 0.048
CCGGATCA | -0.0752 ± 0.094
ACCCGCCC | 0.3697 ± 0.0017
CACATGTA | 0.312 ± 0.02
AATATAGC | 0.168 ± 0.047
GTTACCGA | -0.284 ± 0.013
CTTGCTAA | -0.0836 ± 0.038
GATCAGAA | -0.0464 ± 0.015
CTGTGATA | -0.0212 ± 0.031
AATAATAG | 0.137 ± 0.084
AGGGTATG | 0.178 ± 0.066
ATTACAGG | 0.312 ± 0.042
ATTAATAA | 0.224 ± 0.12
CGGTGGGA | -0.0291 ± 0.0059
ATGTGAAC | 0.119 ± 0.0064

Sequence | PBM 8-mer E-score
ATATAAAG | 0.21 ± 0.017
AAAATTCC | 0.0483 ± 0.056
CCTTTCAC | 0.0665 ± 0.067
ATCATATG | 0.138 ± 0.065
GCTAGACC | -0.164 ± 0.049
GCAACGGA | 0.0572 ± 0.11
TGCCGTAA | -0.113 ± 0.098
ATGTGTTG | 0.254 ± 0.023
ATAACGTA | 0.107 ± 0.085
CAGGGGGA | 0.00992 ± 0.059
AGTATAAG | 0.273 ± 0.061
ACCGGTCC | -0.324 ± 0.028
AGCCCATA | 0.238 ± 0.035
GGTGAAAA | -0.00809 ± 0.034
CTTATAAG | 0.0331 ± 0.11
CTACAGTA | 0.136 ± 0.017
CCACCCCA | 0.254 ± 0.043
GTTATAAC | 0.16 ± 0.047
AGATGTGA | 0.199 ± 0.019
AATATTTA | 0.282 ± 0.036
AATAATTC | 0.189 ± 0.046
CAACTAGC | 0.0239 ± 0.018
ACCACGCG | 0.363 ± 0.023

Sequence | PBM 8-mer E-score
GTATTAAA | 0.134 ± 0.014
CCATTTCG | -0.131 ± 0.16
AGTAATAA | 0.0744 ± 0.038
AAGATCTA | -0.063 ± 0.13
GAATAAAA | 0.0399 ± 0.044
ATTCATTC | 0.305 ± 0.013
ACGTGGTG | 0.236 ± 0.017
CATGGCTA | 0.245 ± 0.055
ATAAGGTC | 0.238 ± 0.051
ATAACTTC | 0.0494 ± 0.033
ATTATGTG | 0.19 ± 0.015
TCGTGAAA | -0.115 ± 0.084
ATATTAAG | 0.16 ± 0.025
CATGCATC | 0.081 ± 0.025
ATTGCAAC | 0.0277 ± 0.07
GTCTAGTA | 0.246 ± 0.021
ACTATTAG | -0.00553 ± 0.16
GTATTTTA | 0.0916 ± 0.055
CCTCCCAA | 0.0742 ± 0.037
GTCGCGAC | 0.314 ± 0.014
ATATGAGC | 0.148 ± 0.011
TGTGCAAA | -0.0258 ± 0.033
AGCGCTAA | -0.0615 ± 0.022

Sequence | PBM 8-mer E-score
TATCCCGA | -0.0363 ± 0.017
CCCACCGC | 0.0543 ± 0.035
GCATAATA | 0.2429 ± 0.0015
GTGCAATA | 0.0506 ± 0.012
CCCCCAAA | -0.195 ± 0.075
GGAATACC | -0.138 ± 0.015
AGCTTATC | 0.0357 ± 0.093
GGCTGGGA | -0.0185 ± 0.052
GGAGGTGA | -0.109 ± 0.038
TCTGAAAA | -0.037 ± 0.13
CTTAAATA | 0.139 ± 0.098
CATTTTAA | 0.167 ± 0.029
CGCTCCGC | -0.154 ± 0.17
AGAGGCAG | -0.125 ± 0.069
CACATGTG | 0.4178 ± 0.00081
AATCTATA | 0.147 ± 0.091
AACATGTT | 0.304 ± 0.043
CCACATGG | 0.161 ± 0.014
ACATATGC | 0.0823 ± 0.085
GATAATTA | 0.196 ± 0.061

Reference: the supplement of paper PMC12636033
